Assay results as given in the supplement of paper PMC9694430.
Where “and” joins values, the source holds several entries; their conditions need not be identical. Identical values can stand only once.

How the values were obtained:
Experiment in all cases: thermal shift delta Tm vs DMSO control; higher = stronger stabilization (binding)
Conditions in all cases: 12.5 µM; protein concentration 2 µM
LOC_OS01G01410-cb001 = test system: LOC_OS01G01410-cb001
Summary of the method: (§1)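 Purified, E. coli-expressed rice kinase domain constructs were tested by differential scanning fluorimetry in 96-well plates: 19.5 μl of 2 μM kinase in 100 mM potassium phosphate pH 7.5, 150 mM NaCl, 10% glycerol, 5 × SYPRO Orange, plus compound in DMSO. Fluorescence was read from 25°C to 95°C at 0.05°C/s. Melting temperatures came from Boltzmann fits, and the shift is the triplicate mean relative to protein with DMSO alone.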

LOC_OS01G02750-cb003 = test system: LOC_OS01G02750-cb003
Summary of the method: as §1

LOC_OS01G10900-cb004 = test system: LOC_OS01G10900-cb004
Summary of the method: as §1

LOC_OS01G13800-cb001 = test system: LOC_OS01G13800-cb001
Summary of the method: as §1

LOC_OS01G14860-cb001 = test system: LOC_OS01G14860-cb001
Summary of the method: as §1

LOC_OS01G21960-cb002 = test system: LOC_OS01G21960-cb002
Summary of the method: as §1

LOC_OS01G39600-cb002 = test system: LOC_OS01G39600-cb002
Summary of the method: as §1

LOC_OS01G48390-cb002 = test system: LOC_OS01G48390-cb002
Summary of the method: as §1

LOC_OS01G51400-cb002 = test system: LOC_OS01G51400-cb002
Summary of the method: as §1

LOC_OS01G52050-cb004 = test system: T1, LOC_OS01G52050-cb004
T1 sequence (whole entry): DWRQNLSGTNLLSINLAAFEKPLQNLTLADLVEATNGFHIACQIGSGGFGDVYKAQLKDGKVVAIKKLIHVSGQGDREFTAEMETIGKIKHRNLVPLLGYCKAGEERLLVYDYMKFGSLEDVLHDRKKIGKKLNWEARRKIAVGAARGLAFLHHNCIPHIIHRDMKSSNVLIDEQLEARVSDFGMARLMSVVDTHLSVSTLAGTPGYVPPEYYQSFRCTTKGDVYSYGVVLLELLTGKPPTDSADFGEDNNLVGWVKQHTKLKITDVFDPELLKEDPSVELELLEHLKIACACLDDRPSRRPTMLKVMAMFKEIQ
Summary of the method: as §1

LOC_OS01G57100-cb003 = test system: LOC_OS01G57100-cb003
Summary of the method: as §1

LOC_OS01G60330-cb001 = test system: LOC_OS01G60330-cb001
Summary of the method: as §1

LOC_OS01G60700-cb002 = test system: LOC_OS01G60700-cb002
Summary of the method: as §1

LOC_OS01G63280-cb003 = test system: LOC_OS01G63280-cb003
Summary of the method: as §1

LOC_OS01G67340-cb003 = test system: LOC_OS01G67340-cb003
Summary of the method: as §1

LOC_OS01G70970-cb002 = test system: LOC_OS01G70970-cb002
Summary of the method: as §1

LOC_OS02G07810-cb001 = test system: LOC_OS02G07810-cb001
Summary of the method: as §1

LOC_OS02G08530-cb003 = test system: LOC_OS02G08530-cb003
Summary of the method: as §1

LOC_OS02G14120-cb001 = test system: LOC_OS02G14120-cb001
Summary of the method: as §1

LOC_OS02G17970-cb001 = test system: LOC_OS02G17970-cb001
Summary of the method: as §1

| SMILES | thermal shift delta Tm (LOC_OS01G01410-cb001) | thermal shift delta Tm (LOC_OS01G02750-cb003) | thermal shift delta Tm (LOC_OS01G10900-cb004) | thermal shift delta Tm (LOC_OS01G13800-cb001) | thermal shift delta Tm (LOC_OS01G14860-cb001) | thermal shift delta Tm (LOC_OS01G21960-cb002) | thermal shift delta Tm (LOC_OS01G39600-cb002) | thermal shift delta Tm (LOC_OS01G48390-cb002) | thermal shift delta Tm (LOC_OS01G51400-cb002) | thermal shift delta Tm (LOC_OS01G52050-cb004) | thermal shift delta Tm (LOC_OS01G57100-cb003) | thermal shift delta Tm (LOC_OS01G60330-cb001) | thermal shift delta Tm (LOC_OS01G60700-cb002) | thermal shift delta Tm (LOC_OS01G63280-cb003) | thermal shift delta Tm (LOC_OS01G67340-cb003) | thermal shift delta Tm (LOC_OS01G70970-cb002) | thermal shift delta Tm (LOC_OS02G07810-cb001) | thermal shift delta Tm (LOC_OS02G08530-cb003) | thermal shift delta Tm (LOC_OS02G14120-cb001) | thermal shift delta Tm (LOC_OS02G17970-cb001) |
| --- | --- | --- | --- | --- | --- | --- | --- | --- | --- | --- | --- | --- | --- | --- | --- | --- | --- | --- | --- | --- |
| COc1ccc2c(c1)[C@]1(C[C@H]1c1ccc3c(/C=C/c4ccc(CN5C[C@@H](C)O[C@@H](C)C5)cc4)n[nH]c3c1)C(=O)N2 | 1.94 °C | 8.4 °C | 1.53 °C | -0.69 °C | 1.2 °C | 0.67 °C | 2.15 °C | 1.77 °C | 1.27 °C | 4.31 °C | 2.82 °C | -0.26 °C | 0.64 °C | 1.2 °C | 2.12 °C | 2.01 °C | -0.49 °C | 1.45 °C | 7.54 °C | 0.31 °C |
| Cc1cnc(-c2cnc(NCCNc3ccc(C#N)cn3)nc2-c2ccc(Cl)cc2Cl)[nH]1 | 0.25 °C and -0.35 °C | 1.32 °C and 0.93 °C | 0.52 °C and -0.13 °C | 0.39 °C and 0.37 °C | 7.39 °C and 7.4 °C | 1.7 °C and 1.69 °C | 0.07 °C and 1.56 °C | 0.47 °C and 0.64 °C | 0.25 °C and 0.6 °C | 0.73 °C and 0.53 °C | 0.99 °C and 1.83 °C | 0.47 °C and 0.68 °C | 0.39 °C and 1.43 °C | 1.2 °C and 1.03 °C | 0.03 °C and 0.47 °C | 1.08 °C and 1.19 °C | 1.11 °C and 0.87 °C | 0.72 °C and 0.68 °C | 0.07 °C and 0.44 °C | 0.65 °C and 2.15 °C |
| CNC(=O)c1ccc(-c2cnc3ncc(Cc4ccc5ncccc5c4)n3n2)cc1F | 0.07 °C | 0.51 °C | 0.48 °C | -0.08 °C | 0.29 °C | 0.73 °C | -0.03 °C | 0.24 °C | -0.03 °C | 0.32 °C | 0.49 °C | -0.8 °C | 0.39 °C | 0.07 °C | 0.32 °C | -0.18 °C | 0.83 °C | 0.3 °C | -0.02 °C | 0.26 °C |
| CC(C)(C)c1nc(-c2ccc(NC(=O)Nc3cccc(C(F)(F)F)c3)c3ccccc23)c2c(N)nccn12 [kira6] | 0.7 °C | 9.79 °C | 0.45 °C | 1.09 °C | 1.63 °C | 2.1 °C | 1.51 °C | 1.52 °C | 0.79 °C | 5.68 °C | 0.63 °C | 1.17 °C | 0.03 °C | 14.6 °C | 8.45 °C | 0.75 °C | 0.03 °C | 2.22 °C | 2.07 °C | 1.1 °C |
| CCN1/C(=C/C(C)=O)Sc2ccc(OC)cc21 | 0.21 °C | 0.62 °C | 0.24 °C | 0.6 °C | 1.92 °C | 1.17 °C | -0.62 °C | 0.54 °C | 0.02 °C | -0.01 °C | 1.85 °C | 1.16 °C | 0.54 °C | 0.05 °C | 0.66 °C | 0.38 °C | 0.47 °C | 0.41 °C | 0.43 °C | 0.27 °C |
| Cc1cnc(Nc2ccc(OCCN3CCCC3)cc2)nc1Nc1cccc(S(=O)(=O)NC(C)(C)C)c1 | 1.71 °C | 0.69 °C | 0.57 °C | -0.28 °C | 1.28 °C | 2.52 °C | 5.09 °C | 0.66 °C | 0.43 °C | 2.51 °C | 2.1 °C | 1.83 °C | 0.56 °C | 0.21 °C | 0.84 °C | 2.94 °C | 0.5 °C | 2.64 °C | 7.4 °C | 0.44 °C |
